Reference: PubChem BioAssay (Tox21)
Values joined by “and” are separate entries in the source; they are usually repeats but may differ in a detail not shown here. Equal values may be shown once. Inconclusive results are not listed. Where a structure was tested more than once in an assay, its records may differ in their call. Active and inactive are the calls of the source. Unless noted, calls follow the shape of the dose curve; as a rule, active = well fitted curve in the direction sought with a large enough effect in the repeat runs; inconclusive = weak or mixed curves; inactive = no such curve, though single readings can be large; an effect the other way counts as inactive or inconclusive.

Legend:
[1] = qHTS assay to identify small molecule agonists of the farnesoid-X-receptor (FXR) signaling pathway - cell viability counter screen (AID 743218); also: nearly all actives have a fitted effect of over 45% in size; also: potency is read from the fitted curve at half-maximal effect
Summary of the method: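 Same-well cytotoxicity check on FXR-UAS-bla HEK 293T cells: 5 h attachment, 16 h compound at 37 C, CellTiter-Glo luminescence read at room temperature after 30 min.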

[2] = qHTS assay to identify small molecule antagonists of the farnesoid-X-receptor (FXR) signaling pathway - cell viability counter screen (AID 743221; active = well fitted cell-killing curve with a large enough effect in the repeat runs, not every such curve was filed as active; also: nearly all actives have a fitted effect of over 50% in size; also: potency is read from the fitted curve at half-maximal effect)
Summary of the method: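 In GeneBLAzer FXR-UAS-bla HEK 293T cells stimulated with 50 uM chenodeoxycholic acid (final), compounds acted for 16 h at 37 C. Viability was assessed afterwards by CellTiter-Glo luminescence.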

[3] = molecular target: Peroxisome proliferator-activated receptor delta (Homo sapiens) (UniProt Q03181); assay: qHTS assay to identify small molecule agonists of the peroxisome proliferator-activated receptor delta (PPARd) signaling pathway (AID 743212; calls by dose curve; also: potency is read from the fitted curve at half-maximal effect)
Peroxisome proliferator-activated receptor delta (Homo sapiens), sequence (Q03181 whole entry, looked up): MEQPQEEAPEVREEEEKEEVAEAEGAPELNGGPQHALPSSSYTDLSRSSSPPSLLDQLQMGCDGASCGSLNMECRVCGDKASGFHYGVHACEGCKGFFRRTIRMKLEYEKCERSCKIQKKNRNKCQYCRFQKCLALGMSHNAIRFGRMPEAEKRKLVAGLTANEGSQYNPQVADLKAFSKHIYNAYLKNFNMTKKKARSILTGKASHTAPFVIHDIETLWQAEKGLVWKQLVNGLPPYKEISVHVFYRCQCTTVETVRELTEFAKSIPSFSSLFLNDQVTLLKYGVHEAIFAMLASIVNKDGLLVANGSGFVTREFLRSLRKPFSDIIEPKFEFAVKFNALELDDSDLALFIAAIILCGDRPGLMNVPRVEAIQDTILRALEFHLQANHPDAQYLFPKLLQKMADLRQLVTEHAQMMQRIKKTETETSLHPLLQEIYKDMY
Summary of the method: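 Cells expressing a UAS-driven beta-lactamase reporter (PPARd-bla HEK293H) were given test compounds after a 5 h settle and kept at 37 C. Reporter activity was then measured as FRET fluorescence using LiveBLAzer B/G substrate.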

[4] = molecular target: Peroxisome proliferator-activated receptor delta (Homo sapiens) (UniProt Q03181); assay: qHTS assay to identify small molecule antagonists of the peroxisome proliferator-activated receptor delta (PPARd) signaling pathway (AID 743215; active = well fitted inhibition curve with a large enough effect in the signal ratio in the repeat runs, not every such curve was filed as active; the % refers to the signal ratio;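 also: cells stimulated with agonist L165041 at 300 nM final during compound exposure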; also: potency is read from the fitted curve at half-maximal effect)
Summary of the method: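 Screen format: qHTS, antagonist mode. HEK293H PPARd-bla cells received compound and 300 nM L165041 (final), 17 h, 37 C. Beta-lactamase detected via FRET substrate fluorescence, 2 h, room temperature.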

[5] = molecular target: Bile acid receptor (Homo sapiens) (UniProt Q96RI1); assay: qHTS assay to identify small molecule agonists of the farnesoid-X-receptor (FXR) signaling pathway (AID 743220; active = well fitted activation curve with a large enough effect in the signal ratio in the repeat runs, not every such curve was filed as active; the % refers to the signal ratio)
Bile acid receptor (Homo sapiens), sequence (Q96RI1 whole entry, looked up): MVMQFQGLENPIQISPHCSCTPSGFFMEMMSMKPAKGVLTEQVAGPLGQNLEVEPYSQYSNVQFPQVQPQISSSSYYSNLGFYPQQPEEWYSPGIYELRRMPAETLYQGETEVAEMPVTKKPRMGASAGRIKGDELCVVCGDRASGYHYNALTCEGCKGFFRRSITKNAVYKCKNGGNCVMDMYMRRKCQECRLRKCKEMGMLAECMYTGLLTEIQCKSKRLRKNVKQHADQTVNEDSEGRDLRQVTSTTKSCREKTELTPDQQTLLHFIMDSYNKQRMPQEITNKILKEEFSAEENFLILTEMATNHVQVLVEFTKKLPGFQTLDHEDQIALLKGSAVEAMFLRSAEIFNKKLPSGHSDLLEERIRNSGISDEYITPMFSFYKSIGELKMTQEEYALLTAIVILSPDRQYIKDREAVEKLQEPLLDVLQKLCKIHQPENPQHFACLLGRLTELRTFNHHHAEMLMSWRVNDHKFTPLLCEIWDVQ
Summary of the method: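 FXR-UAS-bla HEK 293T cells carrying a UAS-driven beta-lactamase reporter were plated for 5 h at 37C/5% CO2, then exposed to DMSO-dissolved Tox21 10K compounds for 16 h at 37C. A LiveBLAzer B/G FRET substrate was loaded for 2 h at room temperature before fluorescence reading.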

[6] = molecular target: Vitamin D3 receptor (Homo sapiens) (UniProt P11473); assay: qHTS assay to identify small molecule agonists of the vitamin D receptor (VDR) signaling pathway (AID 743222; calls by dose curve)
Vitamin D3 receptor (Homo sapiens), sequence (P11473 whole entry, looked up): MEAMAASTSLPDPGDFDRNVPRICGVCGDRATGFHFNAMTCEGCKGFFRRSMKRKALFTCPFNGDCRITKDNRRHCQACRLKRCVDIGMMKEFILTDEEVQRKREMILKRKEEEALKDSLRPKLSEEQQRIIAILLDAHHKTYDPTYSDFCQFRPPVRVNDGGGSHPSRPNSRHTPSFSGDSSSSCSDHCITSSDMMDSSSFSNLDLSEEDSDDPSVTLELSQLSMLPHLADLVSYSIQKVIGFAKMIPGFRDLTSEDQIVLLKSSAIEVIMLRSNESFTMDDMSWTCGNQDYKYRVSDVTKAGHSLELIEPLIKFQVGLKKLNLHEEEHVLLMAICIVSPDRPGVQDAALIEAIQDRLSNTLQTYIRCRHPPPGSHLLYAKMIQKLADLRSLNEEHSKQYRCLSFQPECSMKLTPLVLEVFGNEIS
Summary of the method: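 Using LiveBLAzer B/G FRET detection, agonism was scored in VDR-bla cells exposed overnight (16 h, 37C) to DMSO-dissolved compounds; substrate incubation was 2 h at room temperature.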

[7] = molecular target: Vitamin D3 receptor (Homo sapiens) (UniProt P11473); assay: qHTS assay to identify small molecule antagonists of the vitamin D receptor (VDR) signaling pathway (AID 743223; active = well fitted inhibition curve with a large enough effect in the signal ratio in the repeat runs, not every such curve was filed as active; the % refers to the signal ratio; also: potency is read from the fitted curve at half-maximal effect)
Summary of the method: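 Agonist 1alpha,25-dihydroxyvitamin D3 (3 nM in well) was added with each compound to VDR-bla cells preincubated 4 h. Cells stood 16 h at 37C, then FRET substrate 2 h at room temperature; fluorescence intensity recorded.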

[8] = qHTS assay to identify small molecule antagonists of the peroxisome proliferator-activated receptor delta (PPARd) signaling pathway - cell viability counter screen (AID 743213); also: nearly all actives have a fitted effect of over 50% in size; also: potency is read from the fitted curve at half-maximal effect
Summary of the method: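 HEK293H cells with the PPARd UAS-bla reporter, co-treated 17 h at 37 C with compounds and L165041 (300 nM final), were lysed with CellTiter-Glo. Luminescence indicated viable cell content.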

[9] = molecular target: Bile acid receptor (Homo sapiens) (UniProt Q96RI1); assay: qHTS assay to identify small molecule antagonists of the farnesoid-X-receptor (FXR) signaling pathway (AID 743217; active = well fitted inhibition curve with a large enough effect in the signal ratio in the repeat runs, not every such curve was filed as active; the % refers to the signal ratio; also: potency is read from the fitted curve at half-maximal effect)
Summary of the method: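 Quantitative HTS, beta-lactamase reporter format: FXR-UAS-bla HEK 293T cells co-treated 16 h at 37 °C with compounds and 50 uM final chenodeoxycholic acid, then read by B/G FRET fluorescence.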

Measured: Potency

CN(C)c1ccc(C(=C2C=CC(=[N+](C)C)C=C2)c2ccccc2)cc1
active: [1] 437 nM and 2.37 µM | [2] 617 nM and 1.5 µM

O=C(O)Cn1cnnn1
not listed: [8] | [9]
inactive: all other assays above

O=C1Nc2ccccc2C1(c1ccc(O)cc1)c1ccc(O)cc1
not listed: [5] | [9]
inactive: all other assays above

CC(N)=O
inactive: [8] | [1] | [2]

CCCCC/C=C/CC1CC(=O)OC1=O (centres undefined)
inactive: [1] | [2] | [6] | [7]

CC[C@]1(O)C[C@@H]2CN(CCc3c([nH]c4ccccc34)[C@@](C(=O)OC)(c3cc4c(cc3OC)N(C)[C@H]3[C@@](O)(C(=O)OC)[C@H](OC(C)=O)[C@]5(CC)C=CCN6CC[C@]43[C@@H]65)C2)C1
not listed: [5] | [9]
inactive: all other assays above

CC(=O)OCC1=C(C(=O)O)N2C(=O)[C@@H](NC(=O)Cc3cccs3)[C@H]2SC1
not listed: [3] | [4] | [8]
inactive: all other assays above

CCCCCC(=O)O[C@]1(C(C)=O)CC[C@H]2[C@@H]3CCC4=CC(=O)CC[C@]4(C)[C@H]3CC[C@@]21C
active: [1] 43.4 µM

CC1=C(C=O)C(C)(C)CC=C1
inactive: [3] | [2] | [6]

CCCCCCC(O)CCCCCCCCCCC(=O)O (centres undefined)
inactive and 34.7 µM (active): [9]
inactive: [4]
active: [3] 21.9 µM

Nc1cc(Cl)c(-c2cc(Cl)c(N)cc2Cl)cc1Cl
inactive: [3]
active: [8] 24.5 µM | [2] 38.9 µM | [7] 54.9 µM

O=C(O)c1cc(Cl)cc(Cl)c1
inactive: [3] | [4] | [2]

CC(C(O)c1ccc(O)cc1)N1CCC(Cc2ccccc2)CC1 (centres undefined)
inactive: [8] | [1] | [2]

CCCCCCCCCCCCCCCCCl
inactive: [1] | [2] | [6] | [7]

C[N+]1([O-])CCOCC1
not listed: [5] | [9]
inactive: all other assays above

O=C(O)CP(=O)(O)O
inactive: [3] | [2] | [7]

c1ccc2c(c1)-c1cccc3c1c-2cc1ccccc13
inactive: [8] | [4] | [2]

CC1COc2c(N3CCN(C)CC3)c(F)cc3c(=O)c(C(=O)O)cn1c23 (centres undefined)
not listed: [1] | [9]
inactive: all other assays above

O=Nc1ccc(Nc2ccccc2)cc1
active: [8] 49 µM | [4] 30.9 µM | [1] 55.3 µM and 54.9 µM | [2] 39.1 µM
inactive: [6]

CCOc1ccc2c(c1)C(C)=CC(C)(C)N2
inactive: [3] | [8] | [2]

CN(C)c1ccc2nc3ccc(=[N+](C)C)cc-3sc2c1
inactive: [1] | [5]
active: [9] 8.37 µM and 21.9 µM and 8.41 µM | [2] 21 µM and 49 µM
49 µM (active) and inactive: [8]

CCCCCCCCCCCCc1ccccc1O
active: [8] 24.2 µM and 21.9 µM | [1] 17.2 µM and 30.9 µM | [2] 43.1 µM and 43.6 µM | [7] 15.3 µM and 19.5 µM

NC(=Nc1ccccc1)Nc1ccccc1
inactive: [3] | [4] | [1] | [2]

CCC(C)(Oc1ccc(C2(c3ccc(OC(C)(CC)C(=O)O)cc3)CCCCC2)cc1)C(=O)O (centres undefined)
inactive: [8] | [1] | [5] | [2]

CCC(=O)/C=C/C1C(C)=CCCC1(C)C (centres undefined)
not listed: [1] | [9]
inactive: all other assays above

C1COC(NC(C2CC2)C2CC2)=N1
not listed: [5] | [6] | [9]
inactive: all other assays above

Clc1ccc2c(c1)C(N1CCNCC1)=Nc1ccccc1O2
inactive: [3] | [4] | [2]
active: [1] 38.9 µM

CC(C)(O)CCC(C)(C)O
not listed: [5] | [8] | [9]
inactive: all other assays above

CC(C)C(=O)c1c(C(C)C)nn2ccccc12
inactive: [4] | [5] | [2] | [7]

CC(C)CCCCCCc1ccc(O)cc1
active: [2] 22.3 µM and 49 µM | [7] 22.3 µM and 43.6 µM
inactive: [3] | [4] | [6]
